Reference: PubChem BioAssay (Tox21)
Records with an inconclusive call do not appear. Where a call stands in place of a potency, no number is given. Calls of active or inactive are those of the source. Calls come from the whole dose curve.

Assay: p53 small molecule agonists, cell-based qHTS assay with rat liver microsomes (AID 1963578)
Details: HCT-116 p53RE-bla, beta-lactamase ratio, 16 h; series mostly up to 66 µM
Excerpt: U.S. Tox21 Program National Center for Advancing Translational Sciences [NCATS] Division of Preclinical Innovation [DPI] U.S. Environmental Protection Agency [EPA] National Institutes of Environmental Health Sciences [NIEHS] National Toxicology Program [NTP] U.S. Food and Drug Administration [FDA] Tox21 Assay Overview: p53, a tumor suppressor protein, is activated following cellular insult, including DNA damage and other cellular stresses. The activation of p53 regulates cell fate by inducing DNA repair, cell cycle arrest, apoptosis, or cellular senescence. The activation of p53, therefore, is a good indicator of DNA damage and other cellular stresses. […] The activation of the reporter gene under culture conditions can be detected by fluorescence intensity. This cell line was used to screen the Tox21 10K compound library in the condition of presence of rat liver microsomes and to identify agonists that activate the p53 signaling pathway after in vitro metabolic activation (Ooka et al., Archive of Toxicology 96:1975-1987, 2022).
Tox21 Assay Protocol Summary: The p53RE-bla cells were dispensed at 4,000cells/3ul/well in 1536-well black-clear bottom plates. After the assay plates were incubated at 37 C, 5% CO2 incubator for 5 hours, 23 nL of compounds dissolved in DMSO, positive controls or DMSO only was transferred to the assay plate. Following compound addition, 3 uL of rat liver microsomes (Molecular Toxicology, Boone, NC) at final concentration of 0.5 mg/mL and 1uL of Beta-Nicotinamide adenine dinucleotide 2-phosphate (NADPH) at final concentration of 0.5 mg/mL were transferred to the assay plate. The plates were incubated at 37 C for 16 hours. 1 uL of LiveBLAzer detection mixture was added to each well and the plates were incubated at room temperature in the dark for 2 h.

Question: For CCC[N+](CCC)(CCC)CCC, which Potency is on record?
Answer: The Potency was “inactive”.

Question: For CC(C)(C)c1cc(O)ccc1O, which Potency is on record?
Answer: The Potency was “inactive”.

Question: Which Potency does the source give for CCCCCl here?
Answer: The Potency was “inactive”.

Question: With CNNC as the molecule, how does the Potency read?
Answer: Its Potency is “inactive”.

Question: Which Potency does the source give for CC(Cc1ccc(C(C)(C)C)cc1)CN1C[C@@H](C)O[C@@H](C)C1 (stereo not given in full) here?
Answer: Its Potency is “inactive”.

Question: Which Potency does the source give for c1cc[c]([Hg][c]2ccccc2)cc1 here?
Answer: Its Potency is “inactive”.

Question: For CC(O)C#N (stereo not given), which Potency is on record?
Answer: The Potency was “inactive”.

Question: For CC1(C)C(/C=C(\Cl)C(F)(F)F)C1C(=O)OC(C#N)c1cccc(Oc2ccccc2)c1 (stereo not given), which Potency is on record?
Answer: The Potency was “inactive”.

Question: Which Potency does the source give for Cc1cc(C(C)(C)c2cc(C)c(O)c(C)c2)cc(C)c1O here?
Answer: The Potency was “inactive”.

Question: Which Potency does the source give for CSC1=N[C@@](C)(c2ccccc2)C(=O)N1Nc1ccccc1 here?
Answer: Its Potency is “inactive”.

Question: For CC(N)=S, which Potency is on record?
Answer: Its Potency is “inactive”.

Question: With CCOc1nc(C(Cl)(Cl)Cl)ns1 as the molecule, how does the Potency read?
Answer: The Potency was “inactive”.

Question: Which Potency does the source give for CCCCCCBr here?
Answer: Its Potency is “inactive”.

Question: Which Potency does the source give for [Hg+2].[I-].[I-] here?
Answer: Its Potency is “inactive”.

Question: Which Potency does the source give for CN/C(=N\[N+](=O)[O-])NCC1CCOC1 (stereo not given) here?
Answer: Its Potency is “inactive”.

Question: For CC1=C(C(=O)Nc2ccccc2)S(=O)(=O)CCO1, which Potency is on record?
Answer: The Potency was “inactive”.

Question: Which Potency does the source give for CC[C@@H](CO)NC(=O)[C@@H]1C=C2c3cccc4[nH]cc(c34)C[C@H]2N(C)C1 here?
Answer: The Potency was “inactive”.

Question: Which Potency does the source give for C[C@]12CC[C@H]3[C@@H](CCC4=CC(=O)CC[C@@H]43)[C@@H]1CC[C@@H]2OC(=O)CCc1ccccc1 here?
Answer: Its Potency is “inactive”.

Question: For OCCCBr, which Potency is on record?
Answer: Its Potency is “inactive”.

Question: For CCN(C(C)=O)c1cccc(-c2ccnc3c(C#N)cnn23)c1, which Potency is on record?
Answer: Its Potency is “inactive”.

Question: For Clc1ccccc1N1CCNCC1, which Potency is on record?
Answer: The Potency was “inactive”.

Question: Which Potency does the source give for CCCSC(=O)N(CCC)CCC here?
Answer: The Potency was “inactive”.

Question: Which Potency does the source give for CC(C)N1C(=O)N(c2ccccc2)CSC1=NC(C)(C)C here?
Answer: Its Potency is “inactive”.

Question: Which Potency does the source give for CCOC(=O)CBr here?
Answer: The Potency was “inactive”.

Question: Which Potency does the source give for CN1CCN(C(=O)O[C@H]2c3nccnc3C(=O)N2c2ccc(Cl)cn2)CC1 here?
Answer: Its Potency is “inactive”.

Question: With CCCN(CCC)CCc1c[nH]c2ccccc12 as the molecule, how does the Potency read?
Answer: The Potency was “inactive”.

Question: With CCCCC/C=C\C/C=C\C/C=C\C/C=C\CCCC(=O)NCC(=O)O as the molecule, how does the Potency read?
Answer: Its Potency is “inactive”.

Question: With CC(C)N(Cc1ccccc1)C(=O)C(C)(C)C as the molecule, how does the Potency read?
Answer: The Potency was “inactive”.

Question: Which Potency does the source give for CCOC(=O)N(C)C(=O)CSP(=S)(OCC)OCC here?
Answer: Its Potency is “inactive”.

Question: Which Potency does the source give for C[C@@H](Oc1ccc(Cl)cc1Cl)C(=O)O here?
Answer: Its Potency is “inactive”.

Question: With CC(Cc1ccccc1)N(C)Cc1ccco1 (stereo not given) as the molecule, how does the Potency read?
Answer: Its Potency is “inactive”.

Question: Which Potency does the source give for O=[N+]([O-])c1cc(C(F)(F)F)c(Cl)c([N+](=O)[O-])c1Cl here?
Answer: The Potency was “inactive”.

Question: For CC(c1ccc(O)cc1)(c1ccc(O)cc1)c1ccc(O)cc1, which Potency is on record?
Answer: The Potency was “inactive”.

Question: For COc1ccc(CN2CCNCC2)c(OC)c1OC, which Potency is on record?
Answer: The Potency was “inactive”.

Question: Which Potency does the source give for Nc1cc(Cl)ccc1O here?
Answer: Its Potency is “inactive”.

Question: Which Potency does the source give for BrCCCCCCBr here?
Answer: Its Potency is “inactive”.

Question: With COc1ccc2c(c1OC)C(=O)O[C@H]2[C@@H]1c2cc3c(cc2CCN1C)OCO3 as the molecule, how does the Potency read?
Answer: The Potency was “inactive”.

Question: Which Potency does the source give for Nc1nc(N)nc(N)n1 here?
Answer: The Potency was “inactive”.

Question: Which Potency does the source give for O=C(OC1CCCCC1)c1ccccc1C(=O)OC1CCCCC1 here?
Answer: Its Potency is “inactive”.

Question: Which Potency does the source give for OC(Cn1cncn1)(c1ccc(F)cc1)c1ccccc1F (stereo not given) here?
Answer: Its Potency is “inactive”.
